Assay outcomes (PubChem BioAssay)
An excerpt weighted towards active compounds, which were near 2% of everything screened.
CHT block – inhibitors of human choline transporter CHT; High affinity choline transporter 1 (Homo sapiens), Q9GZV3; CHT-expressing cells, membrane potential dye, choline response; stronger effect = lower value; B-score at 10 µM; 310,000 compounds, 0.86% hits;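 active = B-score over 3 SD under the library average, and starting fluorescence ratio not unusually high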;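 note: choline stimulus applied at its EC90 after an EC20 pre-addition; B-score computed on integrated fluorescence ratio after choline addition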
Target sequence (Q9GZV3 whole entry, looked up): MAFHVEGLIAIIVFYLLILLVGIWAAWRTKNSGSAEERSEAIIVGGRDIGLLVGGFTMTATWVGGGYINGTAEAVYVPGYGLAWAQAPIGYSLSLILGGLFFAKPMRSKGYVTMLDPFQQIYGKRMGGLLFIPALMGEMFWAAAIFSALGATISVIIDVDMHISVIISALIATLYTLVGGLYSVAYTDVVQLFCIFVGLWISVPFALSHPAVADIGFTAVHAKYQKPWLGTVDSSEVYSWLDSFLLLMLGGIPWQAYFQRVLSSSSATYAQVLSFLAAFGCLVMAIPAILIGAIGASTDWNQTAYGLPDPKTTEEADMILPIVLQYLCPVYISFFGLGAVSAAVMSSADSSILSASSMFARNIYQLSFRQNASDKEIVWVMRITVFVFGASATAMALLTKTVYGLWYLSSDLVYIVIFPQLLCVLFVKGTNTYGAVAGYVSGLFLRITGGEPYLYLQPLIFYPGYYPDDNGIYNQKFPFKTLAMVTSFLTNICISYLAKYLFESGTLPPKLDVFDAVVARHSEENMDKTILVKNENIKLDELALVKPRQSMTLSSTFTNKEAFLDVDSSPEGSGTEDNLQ
CHT PAM – CHT positive allosteric modulators, primary screen, cell-based, membrane potential dye, choline EC20 | High affinity choline transporter 1 (Homo sapiens), Q9GZV3 | CHT-expressing cells; stronger effect = higher value; LV-AA mutant CHT in HEK293 cells | B-score at 10 µM | 310,000 compounds, 0.49% hits | AID 488977, 2010;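 active = initial fluorescence not abnormally high and integrated response B-score, plate-corrected, over 3 SD above library mean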
EP2 modulator – EP2 receptor modulators, cAMP readout, primary screen, cell-based, HTRF cAMP, PGE2 stimulation; EP2-expressing cells, cAMP HTRF FRET, PGE2 co-stimulation; induction, % at 25 µM; 260,000 compounds, 0.83% hits;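 active = compounds whose cAMP rise, as percent of the full-agonist control response, exceeds 60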;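 note: rat C6 glioma line stably carrying human EP2 under a CMV promoter; the protocol text gives 20 µM as final concentration; 100% = response of wells given 1 µM PGE2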
PGE2 EP2 inh – human EP2 receptor antagonists, primary screen, TR-FRET cAMP, C6 glioma cells; C6 glioma cells expressing human EP2; cells stimulated with saturating PGE2; inhibition, % at 25 µM; 260,000 compounds, 0.52% hits; AID 1422, 2008;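 active = percent inhibition above 40 after rounding to a whole number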;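 note: rat C6 glioma host cells with rolipram phosphodiesterase inhibitor present; the protocol text gives 20 µM as final concentration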
CHT activ conf – CHT activators, confirmation, cell-based, membrane potential dye, duplicate. activation, % at 10 µM. 2,500 compounds, 91% hits. CHT-expressing cells, membrane potential dye fluorescence (FDSS); % of choline EC20–EC90 response window; HEK293 expressing CHT LV-AA mutant; choline added at its EC20. shares compounds with CHT PAM;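 active = primary screen active, with duplicate mean activation above negative control mean plus 3 SD, cut at about 11% in these data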
HEK293 MP dye – membrane potential response in parental HEK293 cells, counter-screen for CHT activator project, cell-based, membrane potential dye. shares compounds with CHT PAM. membrane potential dye fluorescence (FDSS); measured after EC20 choline addition. ratio readout change at 10 µM, hits read low. 2,500 compounds, 62% hits. AID 623908, 2012;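 active = duplicate-averaged ratio beyond 3 SD from buffer wells, up or down, though filed actives are nearly all decreases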
Active calls of the source: *; i = inactive; nt = not tested or not shown.

SMILES	CHT block	CHT PAM	EP2 modulator	PGE2 EP2 inh	CHT activ conf	HEK293 MP dye
Cc1ccc(NCC(=O)c2ccc([N+](=O)[O-])cc2)cc1	i	6.4*	-2	5	11*	-23*
Cc1nc(N2CCN(C)CC2)c2sc(=S)n(-c3ccccc3)c2n1	i	i	13	6	nt	nt
C[n+]1ccc(/C=C/c2ccccc2O)c2ccccc21	i	i	8	14	30*	-39*
Cc1nnc2n(C)c(=O)c3c4c(sc3n12)COC(C)(C)C4	i	6.5*	nt	nt	74*	-72*
CCn1c(SCC(=O)N2CCCc3ccccc32)nc2c(c1=O)SC(C)C2 (stereo unspecified)	i	i	-8	11	nt	nt
CCCN1C(=O)c2ccccc2NC1c1cc(OC)c(OC)c(OC)c1 (stereo unspecified)	i	i	20	nt	nt	nt
Cc1cc(Oc2ccc3ccccc3c2)nc(SCC(=O)c2ccccc2)n1	i	8*	50	10	53*	i
O=[N+]([O-])c1cc(Cl)cc(C2=NCCN2)c1	i	i	28	7	49*	-55*
COc1ccc(CN2C(=O)[C@@H]3C(c4ccccc4Cl)=NO[C@@H]3C2=O)cc1	i	i	-4	7	17*	i
COc1ccc(C(CC(=O)N2CCCC(C)C2)c2c(OC)cc(OC)c3c(-c4ccccc4)cc(=O)oc23)cc1 (stereo unspecified)	i	i	20	14	5	i
CC1CSc2n(-c3cccc(C(F)(F)F)c3)cc(-c3ccccc3)[n+]21 (stereo unspecified)	i	i	20	4	50*	-31*
Cn1c(=O)[nH]c(=O)c2c1nc(SCCN1CCCCC1)n2Cc1ccccc1	i	9.9*	6	11	58*	-61*
CN(C)c1ccc(/C=N/NC(=O)C(=O)/C=C2\NC3(CCCC3)Cc3ccccc32)cc1	i	6.7*	-1	6	0	i
CCCOc1ccc2ccccc2c1/C=C/c1nc(O)c([N+](=O)[O-])c(=O)[nH]1	nt	nt	6	6	nt	nt
CCc1ccc2[nH]c(=O)c(C(c3nnnn3C(C)(C)C)N3CCCc4ccccc43)cc2c1 (stereo unspecified)	nt	nt	49	5	nt	nt
Cc1ccc(C(C(=O)NC2CCCCC2)N(C(=O)Cc2c[nH]c3ccccc23)c2ccccc2C)o1 (stereo unspecified)	i	i	21	3	nt	nt
CCC(C)N1CCC2(CC1)N=c1c(c3c4c5c(C)c(O)c3c(O)c1=NC(=O)C(C)=CC=C[C@H](C)[C@H](O)[C@@H](C)[C@@H](O)[C@@H](C)[C@H](OC(C)=O)[C@H](C)[C@@H](OC)C=CO[C@@](C)(O5)C4=O)N2 (stereo partly specified)	i	i	nt	nt	22*	-42*
Cc1onc(-c2ccccc2Cl)c1C(=O)Nc1cccc2cccnc12	i	i	52	13	nt	nt
CC(=O)Nc1ccc(N2CCN(C(=O)C(C)C)CC2)c(Cl)c1	nt	nt	-17	16	nt	nt
CCOc1ccc(-n2c(-c3ccccc3)c[n+]3c2CCC3)cc1	i	i	-25	2	43*	-30*
COc1c2ccoc2cc2oc(C)cc(=O)c12	i	i	8	13	nt	nt
COc1ccc(CN2CCC(N(CCc3ccccc3)Cc3ccccc3)CC2)c(OC)c1	i	i	22	3	22*	i
CCNC(=O)c1c(NC(=O)c2cccs2)sc2c1CCCC2	nt	nt	0	7	nt	nt
O=[N+]([O-])c1ccc(C[n+]2cccc3c4ccccc4ccc32)cc1	i	10*	3	10	75*	-75*
Cc1sc(NC(=O)c2ccccc2)c(C(=O)Nc2ccc(O)cc2)c1C	nt	nt	-22	11	nt	nt
SMILES	CHT block	CHT PAM	EP2 modulator	PGE2 EP2 inh	CHT activ conf	HEK293 MP dye
O=C(O)c1ccc(CN2CCCC2)o1	nt	nt	-6	3	nt	nt
O=C(NCc1ccco1)c1ccc2c(c1)S(=O)(=O)c1ccccc1C2=O	i	8.6*	nt	1	30*	i
N#CCCN1CCN(C(=S)c2ccc(-c3cc(Cl)ccc3Cl)o2)CC1	i	i	9	nt	nt	nt
O=C(Nc1cnc2ccccc2c1)c1cccnc1	i	i	-22	3	nt	nt
CCOc1cc(N2CCOCC2)c(OCC)cc1NC(=O)COC(=O)c1cc2ccccc2cc1O	i	7.5*	19	9	17*	i
N#Cc1c(-c2ccccc2)c(-c2ccccc2)nn(CC(=O)NNC(=O)Nc2ccccc2)c1=O	i	i	33	nt	nt	nt
CCC(C)(C)n1nnnc1C(C(C)C)N(Cc1ccco1)Cc1cc2cc3c(cc2[nH]c1=O)OCO3 (stereo unspecified)	i	i	56	8	nt	nt
COc1ccc2c(c1)S/C(=C\C(=O)c1ccncc1)N2C	i	i	2	5	nt	nt
COc1ccc2cc(CN(Cc3ccc(Cl)cc3)C(=O)Nc3ccccc3OC)c(=O)[nH]c2c1	nt	nt	-38	20	nt	nt
Cc1ccc(Cn2c(SCCN3CCOCC3)nc3c2c(=O)n(C)c(=O)n3C)cc1	i	i	-8	20	nt	nt
CNC(=O)/C(C#N)=C/c1c(N2CCCCCC2)nc2ccccn2c1=O	i	6.4*	nt	nt	-2	-36*
COc1ccccc1C(=O)NNC(=O)c1cccs1	nt	nt	8	9	nt	nt
Cc1cc2nc3ccc(N(C)C)cc3nc2cc1N	i	i	nt	nt	30*	-24*
CCN1CCN(C(=O)C2=CC(c3ccc(OC)cc3)=NS(=O)(=O)N2C)CC1	i	i	nt	nt	nt	nt
Cc1c(Cl)cccc1NC(=O)COC(=O)c1c2c(nc3ccccc13)CCN(Cc1ccccc1)C2	i	i	-31	12	21*	i
COc1ccc(N(C(=O)c2ccccn2)C(C(=O)NC2CCCCC2)c2ccc(F)cc2)cc1OC (stereo unspecified)	nt	nt	-18	2	nt	nt
Cc1ccccc1C[n+]1cccc2ccccc21	i	7*	nt	nt	52*	-42*
O=C(Cc1cccs1)N(Cc1ccco1)C1(C(=O)NC2CCCCC2)CCCCC1	i	i	59	4	55*	i
CC1CCN(C(=O)Cn2c(SCC(=O)NC(C)(C)C)nc3ccccc32)CC1	nt	nt	-70	8	nt	nt
CSc1nnc(-c2ccccc2N=Cc2c(C)[nH]n(-c3ccc4ccccc4c3)c2=O)c(=O)[nH]1	i	8.3*	-9	7	24*	i
COCCn1c(=O)[nH]c2cc(C(=O)O)ccc21	nt	nt	4	6	nt	nt
COc1ccc(Cn2c(O)c(C=Nc3ccc(C)cc3)c3ccccc3c2=O)cc1	i	i	13	6	nt	nt
COc1cc(NC(=O)c2c(-c3ccccc3Cl)noc2C)c2ncccc2c1	i	7.8*	nt	nt	8	i
C[C@H]1CCC(=O)N([C@H](COc2ccccc2)Cc2ccccc2)CC1	i	6.3*	nt	nt	40*	i
O=P(c1ccccc1)(c1ccccc1)C(O)c1ccccn1 (stereo unspecified)	i	i	36	2	nt	nt
CCOC(=O)C1CCN(c2cc(CC)nc3c4c(C)cc(C)nc4nn23)CC1	nt	nt	-34	nt	nt	nt
CC(C)C(Nc1n[nH]c(=O)[nH]c1=O)C(=O)O (stereo unspecified)	nt	nt	-2	22	nt	nt
